# Reference: PubChem BioAssay (Tox21)
# The source made the active and inactive calls. Calls follow the shape of the dose curve; as a rule, active = well fitted curve in the direction sought with a large enough effect in the repeat runs; inconclusive = weak or mixed curves; inactive = flat fitted curve, though single readings scatter.
# Assay: qHTS assay to test for compound auto fluorescence at 590 nm (red) in HEK293 cell free culture (AID 720683)
# Conditions: cell-free medium autofluorescence, Ex540/Em590 red; series mostly up to 46 µM
# Description: U.S. Tox21 Program National Center for Advancing Translational Sciences [NCATS] NIH Chemical Genomics Center [NCGC] U.S. Environmental Protection Agency [EPA] National Institutes of Environmental Health Sciences [NIEHS] National Toxicology Program [NTP] U.S. Food and Drug Administration [FDA] Tox21 Assay Overview: Compound auto fluorescence often interferes with screening of the compound library against various biological targets and signaling pathways. Some of these compounds may have fluorophoric properties. Such properties may interfere with the assay outputs resulting in false positives and/or negatives. To decrease such complications and ensure the compound activities are relevant in terms of biological response, the Tox21 10K compound library was screened for auto fluorescence. From the fluorophores used as reporter signals in our screening assays, the auto fluorescence equivalencies of compounds against three fluorophores have been evaluated: Triamterene, Fluorescein and Rose Bengal sodium for blue, green and red fluorescence, respectively. The fluorescence intensities were measured using Excitation/Emission wavelengths at 405/460nm, 485/535nm and 540/590nm for blue, green and red labels, respectively. This assay includes the red fluorescence data.
# Tox21 Assay Protocol Summary: 5 uL of culture medium (DMEM containing 10% FBS) per well was dispensed into black wall/clear bottom 1536-well plates using a Multidrop Combi Dispenser (ThermoFisher Scientific, Waltham, MA). After 23 nL compound or DMSO vehicle was transferred into assay plate by a pintool work station (Kalypsys, San Diego, CA), fluorescence intensities in the assay plates were measured by an Envision (PerkinElmer, Shelton, CT) plate reader using three labels for measuring blue, green and red fluorescence at […] 460, 535 and 590nm respectively.
row,SMILES,outcome
1,CC(C)=CCC/C(C)=C/CC/C(C)=C/CC/C(C)=C/CC1=C(C)C(=O)c2ccccc2C1=O,inactive
2,CC(=O)OCC(=O)[C@@]1(O)CC[C@H]2[C@@H]3CCC4=CC(=O)CC[C@]4(C)C3=CC[C@@]21C,inactive
3,CC(=NCc1ccccc1)c1ccccc1O,inactive
4,Cc1cc(C(=O)NCCc2ccc(S(=O)(=O)NC(=O)NN3CCCCCC3)cc2)no1,inactive
5,CN(Cc1ccccc1)Cc1ccccc1,inactive
6,O=C(O)c1cc(O)c2c(c1)[C@H]([C@H]1c3cc(C(=O)O)cc(O)c3C(=O)c3c(O[C@@H]4O[C@H](CO)[C@@H](O)[C@H](O)[C@H]4O)cccc31)c1cccc(O[C@@H]3O[C@H](CO)[C@@H](O)[C@H](O)[C@H]3O)c1C2=O,inactive
7,CO[C@H](C(=O)[C@@H](O)[C@@H](C)O)C1Cc2cc3cc(O[C@H]4C[C@@H](O[C@H]5C[C@@H](O)[C@H](O)[C@@H](C)O5)[C@@H](O)[C@@H](C)O4)c(C)c(O)c3c(O)c2C(=O)[C@H]1O[C@H]1C[C@@H](O[C@H]2C[C@@H](O[C@H]3C[C@](C)(O)[C@H](O)[C@@H](C)O3)[C@H](O)[C@@H](C)O2)[C@H](O)[C@@H](C)O1 (stereo not given in full),inactive
8,CCC(NC(C)C)C(O)c1ccc(O)c(O)c1 (stereo not given),inactive
9,COc1ccc(/C=N/NC(=O)c2ccncc2)c(C(=O)O)c1OC,inactive
10,CC(C)(Oc1ccc(C2CCCc3ccccc32)cc1)C(=O)O (stereo not given),inactive
11,CC1CCCCN1CCCOC(=O)c1ccccc1 (stereo not given),inactive
12,N=C(N)n1cccn1,inactive
13,COc1cc([C@@H]2c3cc4c(cc3[C@@H](O[C@@H]3O[C@@H]5CO[C@@H](C)O[C@H]5[C@H](O)[C@H]3O)[C@H]3COC(=O)[C@H]23)OCO4)cc(OC)c1O,inactive
14,CO/N=C(\C(=O)N[C@@H]1C(=O)N2C(C(=O)[O-])=C(C[n+]3cccc4c3CCC4)CS[C@H]12)c1csc(N)n1,inactive
15,CO/N=C(\C(=O)N[C@@H]1C(=O)N2C(C(=O)[O-])=C(C[n+]3ccc(N)n3CCO)CS[C@H]12)c1csc(N)n1,inactive
16,COc1ccc2ccccc2c1,inactive
17,CN1[C@@H](CC(=O)c2ccccc2)CCC[C@H]1C[C@H](O)c1ccccc1,inactive
18,COc1ccc([C@@H]2CC(=O)c3c(O)cc(O[C@@H]4O[C@H](CO[C@@H]5O[C@@H](C)[C@H](O)[C@@H](O)[C@H]5O)[C@@H](O)[C@H](O)[C@H]4O)cc3O2)cc1O,inactive
19,CCC(O)c1ccccc1 (stereo not given),inactive
20,CCN(CC)CC#CCOC(=O)C(O)(c1ccccc1)C1CCCCC1 (stereo not given),inactive

row,SMILES,outcome
1,CCCCCCCCOC(=O)c1cc(O)c(O)c(O)c1,inactive
2,NCCCC[C@H](NC(=O)[C@@H]1CCCN1C(=O)[C@@H]1CSSC[C@H](N)C(=O)N[C@@H](Cc2ccc(O)cc2)C(=O)N[C@@H](Cc2ccccc2)C(=O)N[C@@H](CCC(N)=O)C(=O)N[C@@H](CC(N)=O)C(=O)N1)C(=O)NCC(N)=O,inactive
3,CCCCC[C@H](O)/C=C/[C@@H]1[C@@H](C/C=C\CCCC(=O)O)[C@@H](O)C[C@H]1O,inactive
4,Cc1cc(F)ccc1-c1cc(N2CC[C@@H](O)[C@H]2CO)ncc1N(C)C(=O)C(C)(C)c1cc(C(F)(F)F)cc(C(F)(F)F)c1,inactive
5,Nc1cc(Cl)c(NC2=NCCN2)c(Cl)c1,inactive
6,COc1cc2c(cc1OC)[C@@H](Cc1cc(OC)c(OC)c(OC)c1)[N+](C)(CCCOC(=O)CC/C=C/CCC(=O)OCCC[N+]1(C)CCc3cc(OC)c(OC)cc3[C@H]1Cc1cc(OC)c(OC)c(OC)c1)CC2 (stereo not given in full),inactive
7,COC1=C(OC)C(=O)C(C/C=C(\C)CC/C=C(\C)CC/C=C(\C)CC/C=C(\C)CC/C=C(\C)CC/C=C(\C)CC/C=C(\C)CC/C=C(\C)CC/C=C(\C)CCC=C(C)C)=C(C)C1=O,inactive
8,O=C(O)[C@H]1CN(C/C=C/P(=O)(O)O)CCN1,inactive
9,C[C@@H]1O[C@@H]1P(=O)(O)O,inactive
10,CN1C(C(=O)Nc2ccccn2)C(=O)c2sc(Cl)cc2S1(=O)=O (stereo not given),inactive
11,O=C(CCN1CCC(c2ccccc2)C1)c1ccc2c(c1)OCCO2 (stereo not given),inactive
12,CC(=O)Nc1ccc(OC(C)=O)cc1,inactive
13,Cc1cc(CC(C)CC(C)(C)C)n(O)c(=O)c1 (stereo not given) (tested in a mixture with another compound),inactive
14,O=C1CCCCCCCCCCCCCC1,inactive
15,COc1c(O)cc2c(c1O)[C@@H]1O[C@H](CO)[C@@H](O)[C@H](O)[C@H]1OC2=O,inactive
16,FC(F)(F)C(F)(F)C(F)(F)C(F)(F)C(F)(F)F,inactive
17,O=P(O)(O)OP(=O)(O)OP(=O)(O)O,inactive
18,O=S(=O)(O)CC(S)CS (stereo not given),inactive
19,CS(=O)(=O)c1ccc([C@@H](CC2CCCC2)C(=O)Nc2cnccn2)cc1Cl,inactive
20,Nc1ccc(N)c([N+](=O)[O-])c1,inactive
